Results filed as inconclusive are left out. Activity calls are given as the source filed them. Calls follow the shape of the full dose curve.
Assay: Cell Viability - SK-N-SH (AID 435);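 also: compound exposure lasted 40 h at 37 °C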
Conditions: SK-N-SH neuroblastoma cell viability qHTS
Excerpt: NIH Chemical Genomics Center [NCGC]
NIH Molecular Libraries Screening Centers Network [MLSCN]
National Institutes of Environmental Health Sciences [NIEHS]
National Toxicology Program [NTP]
We have developed a 1536-well cell-based assay for quantitative high throughput screening (qHTS) against a number of cell lines to determine in vitro cytotoxicity of small molecules. This particular assay uses the SK-N-SH cell line which is derived from human neuroblastoma.
NCGC Assay Protocol Summary:
The CellTiter-Glo luminescent cell viability assay (Promega) is a homogeneous method to measure the number of viable cells in culture. The end point readout of this assay is based on quantitation of intracellular ATP, an indicator of metabolic activity, using the luciferase reaction. Luciferase catalyzes the oxidation of beetle Luciferin to oxyluciferin and light in the presence of ATP. The luminescent signal is proportional to amount of ATP present.
Using the CellTiter-Glo luminescent cell viability assay, the amount of cellular ATP was measured in the SK-N-SH cell line with complete culture medium following compound treatment for 40 hours. The assay was performed in opaque white Kalypsys 1536-well plates. In the screen, tamoxifen and doxorubicin were used as positive controls. Library compounds were measured for their ability to cause acute toxicity in the cell line, as reflected by a decrease in intracellular ATP levels, in a concentration-dependent manner. Data were normalized to the controls for basal activity (DMSO only) and 100% inhibition (100 uM tamoxifen). AC50 values were determined from concentration-response data modeled with the standard Hill equation.
qHTS protocol fo CellTiter Glo SK-N-SH cellular assay
[Step] [Parameter] [Value] [Description]
1. Reagent; 5 uL; 1500 SK-N-SH cells/well
2. Time; 5 hr; 37 °C incubation
4. Controls; 23 nL; Tamoxifen 0.34 uM to 100 uM & Doxorubicin 0.02 nM to 100 uM
5. Time; 40 hr; 37 °C incubation
6. Reagent; 5 uL; CellTiter Glo reagent
7. Time; 20 min; Room Temperature
8. Detection; Luminescence; Viewlux plate reader
Keywords: cell viability, cytotoxicity, SK-N-SH cell line, luminescence, NTPHTS, NTPHTS_NCGC, NIEHS, EPA, DSSTox, MLSMR, MLSCN, NIH Roadmap, qHTS, NCGC
Potency is read from the fitted curve at half-maximal effect.

SMILES | Potency
COc1cc(CNC(=O)CCCC/C=C/C(C)C)ccc1O | > 92 µM (inactive)
CN(C)CCC(c1ccc(Cl)cc1)c1ccccn1 (stereo not drawn) | > 92 µM (inactive)
Oc1ccccc1O | > 92 µM (inactive)
CC1(C)S[C@@H]2[C@H](NC(=O)[C@H](N)c3ccccc3)C(=O)N2[C@H]1C(=O)O | > 92 µM (inactive)
c1ccc2sc(SSc3nc4ccccc4s3)nc2c1 | > 92 µM (inactive)
S=c1[nH]c2ccccc2s1 | > 92 µM (inactive)
N=C1N=C(N)c2cc3ccccc3cc21 | 33.3 µM (active)
O=c1cc(-c2ccccc2)oc2ccccc12 | > 92 µM (inactive)
Nc1ccc([N+](=O)[O-])cc1O | > 92 µM (inactive)
Nc1ccc(O)c(C(=O)O)c1 | > 92 µM (inactive)
CCCOC(=O)c1ccc(O)cc1 | > 92 µM (inactive)
C#C[C@]1(O)CC[C@H]2[C@@H]3CCc4cc(O)ccc4[C@H]3CC[C@@]21C | 25.5 µM (inactive)
COc1cc(/C=C/C(=O)CC(=O)/C=C/c2ccc(O)c(OC)c2)ccc1O | 22.9 µM (active)
NCCO | > 92 µM (inactive)
CN1CCC[C@H]1c1cccnc1 | > 92 µM (inactive)
O=C(O)/C=C\C(=O)O | > 92 µM (inactive)
CN(C)c1ccc(C(=C2C=CC(=[N+](C)C)C=C2)c2ccccc2)cc1 | 0.052 µM (active)
CC(C)NCC(O)COc1cccc2ccccc12 (stereo not drawn) | > 92 µM (inactive)
Nc1nc2ccc([N+](=O)[O-])cc2s1 | > 92 µM (inactive)
Nc1ccc(O)c([N+](=O)[O-])c1 | > 92 µM (inactive)
CN(C)c1ccc(N=NS(=O)(=O)O)cc1 | > 92 µM (inactive)
c1cnc2c(c1)ccc1cccnc12 | 3.86 µM (active)
CCCCCCCCCCCCCCCCCC(=O)O | > 92 µM (inactive)

— PubChem BioAssay (NCATS)
